What all share (assay type): functional
Assay [1] deals with Solute carrier family 2, facilitated glucose transporter member 1 (Homo sapiens) (UniProt P11166). Kind of assay: ST_JUDE_LEISH: Cytotoxicity at 2uM final concentration against transgenic Leishmania Mexicana promastigotes LmGLUT1 that are glucose transport deficient and complemented with the human glucose transporter GLUT1. Activity is measured by DNA content using SYBR green in vitro.

For assay [2], the target named is Hexose transporter 1 (Plasmodium falciparum) (UniProt O97467). In words: ST_JUDE_LEISH: Cytotoxicity at 2uM final concentration against transgenic Leishmania Mexicana promastigotes LmPfHT that are glucose transport deficient and complemented with the Plasmodium falciparum hexose transporter. Activity is measured by DNA content using SYBR green in vitro.
For assay [3], the target named is Glucose transporter (Leishmania mexicana) (UniProt O61059). In words: ST_JUDE_LEISH: Cytotoxicity at 2uM final concentration against transgenic Leishmania Mexicana promastigotes LmGT2 that are glucose transport deficient and complemented with the L. Mexicana glucose transporter 2. Activity is measured by DNA content using SYBR green in vitro.

The structures appear in SMILES notation.

Solute carrier family 2, facilitated glucose transporter member 1 (Homo sapiens), sequence (P11166 whole entry): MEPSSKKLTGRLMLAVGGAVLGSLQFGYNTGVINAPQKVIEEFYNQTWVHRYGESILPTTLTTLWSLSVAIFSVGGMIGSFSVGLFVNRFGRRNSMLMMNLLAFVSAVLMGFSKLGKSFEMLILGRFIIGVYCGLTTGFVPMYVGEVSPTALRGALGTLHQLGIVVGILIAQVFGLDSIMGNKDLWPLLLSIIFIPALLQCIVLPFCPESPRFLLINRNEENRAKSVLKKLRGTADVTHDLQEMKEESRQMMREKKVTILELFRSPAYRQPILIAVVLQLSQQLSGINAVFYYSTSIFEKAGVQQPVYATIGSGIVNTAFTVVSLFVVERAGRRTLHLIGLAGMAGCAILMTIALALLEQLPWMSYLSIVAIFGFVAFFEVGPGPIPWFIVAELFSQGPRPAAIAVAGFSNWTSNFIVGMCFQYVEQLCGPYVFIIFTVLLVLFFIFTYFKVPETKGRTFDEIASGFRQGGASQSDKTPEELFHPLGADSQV

For the compound `COc1ccc(CN(C)CCCc2ccc(NC(=O)c3cccc4c(=O)c5cccc(F)c5[nH]c34)cc2)cc1OC`, the inhibition – broadly, the change of the read-out against control, counted positive when it falls – in assay [1] was determined as 14.2%; in assay [2], 9.74%; in assay [3], 10.1%.

As for `CCn1c(-c2nonc2N)nc2cnc(Oc3cccc(NC(=O)c4ccc(OCCCN5CCCCC5)cc4)c3)cc21`, the figures for the inhibition in assay [1], in assay [2] and in assay [3] were 16.4%, 25.8% and 6.29%, respectively.

Consider `CC(C)C(=O)NC(c1ccc(Cl)cc1)c1ccc2cccnc2c1O` (stereo not drawn), for which the inhibition in assay [1] was 3.14%; in assay [2], 5.18%; in assay [3], 2.63%.

Consider `CCCCCCCN(Cc1ccc(OC(C)(C)C(=O)OCC)cc1)C(=O)Nc1ccccc1OCC`, for which the inhibition was -0.85% in assay [1], -1.76% in assay [2] and -2.13% in assay [3].

Turning to `CCS[C@@H]1O[C@H](COC(=O)c2ccccc2)[C@H](OC(=O)c2ccccc2)[C@H](OC(=O)c2ccccc2)[C@H]1OC(=O)c1ccccc1`, the inhibition was 1.02% in assay [1], 4.06% in assay [2] and 2.02% in assay [3].

`COc1cc2c(cc1OC)C(c1ccc(Br)cc1)CN(C)CC2` (stereo not drawn): the results for the inhibition in assay [1], in assay [2] and in assay [3] were 1.39%, 4.21% and 4.35%, respectively.

Regarding `O=C1CCCN1CCCNCc1cccc(-c2ccc(-c3nc4cc(C(F)(F)F)ccc4[nH]3)s2)c1`, the inhibition in assay [1] was found to be 4.12%; in assay [2] it was 3.19%; in assay [3] it was 4.33%.

Regarding `CC[C@H](C)CNC(=O)c1cncc(-c2ccc(CNCCCc3ccccc3)cc2)c1`, the figures for the inhibition in assay [1], in assay [2] and in assay [3] were 1.47%, -1.11% and -2.21%, respectively.

Consider `Cc1ccc(Nc2nc(N/N=C/c3cc4c(cc3Br)OCO4)nc(Nc3ccc([N+](=O)[O-])cc3)n2)cc1C`, for which the inhibition in assay [1] came to 1.58%; in assay [2], 2.19%; in assay [3], 4.71%.

For `Cc1cccc2nc(-c3cccc(-c4cccc(NC(=O)c5cnn6cccnc56)c4)c3)[nH]c12`, the inhibition in assay [1] was 5.09%; in assay [2], 4.22%; in assay [3] it was 1.19%.

Consider `O=C(Cn1c(CCc2cccc(F)c2F)nc(=O)c2cccnc21)N(Cc1ccc(-c2ccc(C(F)(F)F)cc2)cc1)C1CCN(C2CCSCC2)CC1`, for which the inhibition was 3.24% in assay [1], 4.36% in assay [2] and 0.42% in assay [3].

The values are drawn from ChEMBL document CHEMBL3433997, “St. Jude Leishmania screening dataset” (2016).
